# GLA inh pH 4.5: alpha-galactosidase A (human) inhibition, pH 4.5; purified enzyme, 4-MU-alpha-Gal fluorescence, pH 4.5; 230,000 tested, under 10 active; AID 1467; activity change, negative = inhibition, % at 105 µM; P06280;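 also: 0% = full activity with enzyme and -100% = basal without enzyme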
# 12-hLO inh: blocks human 12-lipoxygenase activity; P18054; purified 12-hLO, xylenol orange hydroperoxide absorbance; Potency, µM (top dose mostly 57.1 µM), without a hit: top-dose activity change, negative = inhibition, actives largely listed as inhibitors; 150,000 tested, 0.12% active; also: potency is read from the fitted curve at half-maximal effect; nearly all actives have a fitted effect of over 55% in size
# Target sequence (P18054 whole entry, looked up): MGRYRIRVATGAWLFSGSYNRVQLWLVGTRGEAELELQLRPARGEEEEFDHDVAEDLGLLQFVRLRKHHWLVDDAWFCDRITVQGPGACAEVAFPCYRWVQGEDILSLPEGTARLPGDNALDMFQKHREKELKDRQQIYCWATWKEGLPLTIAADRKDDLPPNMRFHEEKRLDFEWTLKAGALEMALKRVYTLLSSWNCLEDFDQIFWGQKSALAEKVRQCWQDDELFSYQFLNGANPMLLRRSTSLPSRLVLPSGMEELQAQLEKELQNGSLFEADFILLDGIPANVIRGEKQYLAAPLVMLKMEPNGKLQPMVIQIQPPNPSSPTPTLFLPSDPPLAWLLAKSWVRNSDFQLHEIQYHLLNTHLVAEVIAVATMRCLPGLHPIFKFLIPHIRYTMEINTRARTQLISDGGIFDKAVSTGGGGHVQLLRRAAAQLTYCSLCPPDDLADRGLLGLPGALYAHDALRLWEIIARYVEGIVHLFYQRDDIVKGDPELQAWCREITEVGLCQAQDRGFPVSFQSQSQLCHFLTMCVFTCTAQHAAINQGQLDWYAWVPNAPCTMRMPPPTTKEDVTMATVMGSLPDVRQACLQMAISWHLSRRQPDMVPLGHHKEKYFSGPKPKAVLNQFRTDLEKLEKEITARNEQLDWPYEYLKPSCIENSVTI
#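 150 nM 12hLO, 25 mM Hepes pH 7.0 + 0.01% Triton X-100; cpd preinc 15 min RT; 40 uM arachidonic acid, 30 min RT; Fe-XO 30 min; A573/A405 ratio as read-out.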
# ALDH1A1 inh: ALDH1A1 (human) enzyme inhibition; Purified ALDH1A1, NADH fluorescence, propionaldehyde substrate; Potency, µM (series often up to 75.3 µM), inactives show at the highest dose activity, negative = inhibition, actives largely listed as inhibitors; 220,000 tested, 7.3% active; active = well fitted inhibition curve with a large enough effect, not every such curve was filed as active; inconclusive = small, poorly fitted or top-dose-only effect, or another doubt; inactive = no such curve, though single readings can be large or run the other way;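 also: potency is read from the fitted curve at half-maximal effect; plate controls were no enzyme wells and a reference inhibitor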
# PNC inhibitor: inhibitors of perinucleolar compartment assembly | activity change (PNC), negative = inhibition, % at 10 µM | PC3M PTB-GFP, PNC prevalence imaging, 16 h; stronger effect = lower value | AID 2417 | 140,000 tested, 3.1% active;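 active = readout at or below -70, meaning at least 70% loss of cells showing the perinucleolar compartment, a nuclear body marking cancer cells; inconclusive = readout between -30 and a set limit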;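 also: plate controls were DMSO wells for no effect and camptothecin positive control wells for full effect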
#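 Compounds are pinned in duplicate onto adhered PC3M cells stably expressing GFP-tagged PTB and incubated 16 h at 37 C. Cells are then fixed, nuclei stained with Hoechst, and PNC-positive cells counted.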
# GLA spleen mod: inhibits or activates alpha-galactosidase in human spleen homogenate | human spleen homogenate, 4MU-alpha-Gal fluorescence, 40 min | Potency, µM (top dose mostly 80 µM), for the others: at the highest dose activity change, negative = inhibition, most hits filed as inhibitors | 240,000 tested, 0.008% active;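 also: potency is read from the fitted curve at half-maximal effect; 0% = enzyme with vehicle and -100% = no enzyme basal signal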
#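 Human spleen homogenate (1 ug) was the enzyme source, with 4-methylumbelliferyl-alpha-D-galactopyranoside (1 mM final) in pH 5.0 citrate buffer with 0.01% Tween-20. Compounds were titrated; after 40 min at 37C, NaOH/glycine stop, 4-MU fluorescence read; AC50 from Hill fits.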
# HPGD inh: HPGD (human) dehydrogenase inhibition | AID 894 | 150,000 tested, 4.3% active | P15428 | purified HPGD, NADH fluorescence kinetic, PGE2 substrate | Potency, µM, for the others: at the highest dose activity change, negative = inhibition, most hits filed as inhibitors; active = well fitted inhibition curve with a large enough effect, not every such curve was filed as active; inconclusive = small, poorly fitted or top-dose-only effect, or another doubt; inactive = no such curve, though single readings can be large or run the other way; also: potency is read from the fitted curve at half-maximal effect
#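 NADH formation kinetics: reaction with 30 uM PGE2 and 1 mM NAD+ (final), 20 nM enzyme, Tris-HCl pH 8 with Tween 20, after 15 min compound preincubation at room temperature. Fluorescence change, last versus first of five reads.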
# * = called active by the depositor; ? = inconclusive; · = no result shown; [ ] = remark or other dose. Most compounds without a hit are left out; they make up all but 10% or so of the library. Unless noted, calls follow the shape of the dose curve; as a rule, active = well fitted curve in the direction sought with a large enough effect; inconclusive = small, poorly fitted or top-dose-only effect, or another doubt; inactive = no such curve, though single readings can be large; an effect the other way counts as inactive or inconclusive. Unless noted, % is scaled to controls: 0 for no effect and ±100 for the full control effect.
SMILES,GLA inh pH 4.5,12-hLO inh,ALDH1A1 inh,PNC inhibitor,GLA spleen mod,HPGD inh
COc1cccc(C(=O)CN2C(=O)C(C)(C)Oc3ccc(C(=O)N4CCCCCC4)cc32)c1,-12,-6%,?,22,3%,2.2µM*
O=C(c1cnn2c(C(F)(F)F)cc(-c3ccc(Br)cc3)nc12)N1CCOCC1,2,3%,16%,?,0%,?
CCOc1cc(/C=N\NC(N)=O)cc(Br)c1OC(C)C,-3,0%,-3%,-97*,0%,2%
CC(C)CC1C(C#N)=C(N)SC(N)=C1C#N,-2,-24%,3.5µM*,?,1%,32µM*
COC(=O)[C@@]1(Cc2ccccc2)[C@H]2c3cc(C(=O)N4CCCC4)n(Cc4nc5ccccc5[nH]4)c3C[C@H]2CN1C(=O)c1ccccc1,-5,0%,-4%,·,-4%,-11%
Cc1ccccc1-c1nsc(SCC(=O)c2ccc(Cl)cc2)n1,-22,-3%,-9%,4,-15%,-21%
CCN(C(=O)CSc1nc2cc(Cl)ccc2c(=O)n1Cc1ccco1)C1CCS(=O)(=O)C1 (centres undefined),4,·,18µM*,·,-2%,·
O=C(NCc1ccccc1Cl)c1cnn2cccnc12,-1,4%,-6%,4,1%,-22%
Cc1nc2ncnn2c(C)c1CCC(=O)N1CCN(c2ccccn2)CC1,-3,-3%,-5%,?,-9%,-30%
Cc1cc(C)nc(NS(=O)(=O)c2ccc(NC(=O)CSc3nc4ccccc4[nH]3)cc2)n1,4,0%,20µM*,0,1%,-5%
Cn1c(=O)n(C)c2cc(NS(=O)(=O)c3ccc(C(C)(C)C)cc3)ccc21,-24,·,0.56µM*,·,8%,·
CCN(CC)S(=O)(=O)c1ccc(Cl)c(NC(=O)CCCCl)c1,-6,·,·,·,3%,·
Cc1nn(Cc2ccccc2)c2c1C(c1ccncc1)C(C#N)=C(N)O2 (centres undefined),9,0%,?,?,-1%,-16%
NC(N)=NCCC[C@H](N)C(=O)NCC(=O)N[C@@H](CC(=O)O)C(=O)O,·,·,·,·,4%,·
COc1c(C)cc(C(=O)C2CCCN(C(=O)CCCn3cncn3)C2)cc1C (centres undefined),-2,·,·,·,10%,·
CC(C)(C)N1C(=O)c2ccccc2NC(=O)N1Cc1ccccc1,0,-2%,4%,5,-7%,-2%
COCc1cc(S(=O)c2ccc(Cl)cc2)nc(C)n1 (centres undefined),-3,·,18µM*,·,1%,·
CCCN1C(=O)SC(CC(=O)Nc2cccc3ccccc23)C1=O (centres undefined),-1,1%,22µM*,-25,3%,-5%
O=c1[nH]c(CSc2nnc(COc3ccccc3)n2-c2ccccc2)nc2ccccc12,-5,-13%,18µM*,?,10%,-10%
Cc1ccc(C(=O)C[n+]2cc(Br)cc(Br)c2)cc1[N+](=O)[O-],-2,2%,16µM*,16,5%,-6%
O=C(O)c1ccccc1/C=N\N=C1c2ccccc2-c2ccccc21,·,5%[11.4 µM],-2%[13.5 µM],·,·,-12%
CCOC(=O)Cc1csc(NC(=O)c2ccc(S(=O)(=O)N3CCCC3)cc2)n1,-13,6%,11µM*,26,4%,-13%
NC(=O)c1ncn([C@@H]2O[C@H](CO)[C@@H](O)[C@H]2O)c1N,·,·,·,·,8%,·
O=C(NCC1OCCc2ccccc21)c1ccco1 (centres undefined),8,-6%,7.9µM*,18,1%,-21%
CCOC(=O)c1c(NC(=O)Cn2cnc3scc(-c4ccc(C)cc4)c3c2=O)sc(C)c1C,5,2%,14µM*,?,3%,-29%
SMILES,GLA inh pH 4.5,12-hLO inh,ALDH1A1 inh,PNC inhibitor,GLA spleen mod,HPGD inh
COc1ccc(CNC(=S)NCc2ccc(OC)cc2)cc1,1,·,20µM*,·,5%,·
CCCC(=O)Nc1nc2c(OC)ccc(OC)c2s1,-11,-4%,16µM*,22,1%,-16%
O=C(NCc1ccco1)c1nc2nc(-c3cccs3)cc(C(F)(F)F)n2n1,?,0%,?,7,?,?
Cc1sc2nc(CN3CCCC3)nc(N3CCN(C(=O)c4ccco4)CC3)c2c1C,-3,·,4%,·,3%,·
Cc1cc(C)n2nc(SCCOc3ccccc3)nc2n1,-7,·,1%,·,6%,·
Cc1ccc(CNC(=O)COC(=O)CCCOc2ccc(Cl)cc2Cl)cc1,-2,3%,11%,45,-6%,16µM*
Cc1cccc(-c2n[nH]c(=S)n2/N=C/c2cccs2)c1,-3,·,·,·,5%,·
Cc1onc(-c2c(Cl)cccc2Cl)c1NC(=O)NNc1ccccc1,-10,·,5%,·,2%,·
Cc1ncsc1C(=O)N1CCCC(CNS(=O)(=O)c2cccs2)C1 (centres undefined),-21,·,-14%,·,12%,·
C#CCn1c(=O)c2c(nc(/C=C/c3cccc(OC)c3)n2C)n(CCCO)c1=O,·,·,·,·,12%,·
CCOC(=O)NC(N(O)c1cccc(Cl)c1)C(Cl)(Cl)Cl (centres undefined),-4,·,8.9µM*,·,0%,·
CN(c1ccccc1C(=O)Nc1ccccc1C(=O)NCc1ccco1)S(C)(=O)=O,4,2%,-2%,-117*,9%,-12%
COCCCNC(=O)c1cccc(OC)c1OC,-11,-2%,2%,?,0%,7.1µM*
CCN(CC)S(=O)(=O)c1cccc(-c2n[nH]c(=S)n2C(C)COC)c1 (centres undefined),3,·,-4%,·,-7%,·
CC1CCN(C(=O)C2CCN(C(=O)c3cc4sccc4n3Cc3ccc(F)cc3)CC2)CC1,-13,-8%,14µM*,7,3%,-3%
Cc1ccc(C2c3c(oc4cc(C)c(C)cc4c3=O)C(=O)N2CCCN2CCOCC2)cc1 (centres undefined),0,-3%,11µM*,-5,-5%,-6%
Cn1nnnc1SC1CC(=O)N(c2ccccc2)C1=O (centres undefined),6,·,1.6µM*,·,-3%,·
COc1ccc(Cn2c(O)c(/C=N/NC(=O)c3cccnc3)c3ccccc3c2=O)cc1,-21,·,?,·,9%,·
CC1(C)CC(=O)C(/C=N/c2ccccn2)=C(O)C1,4,-4%,14µM*,-17,-5%,-18%
COCCN(C(=O)CCc1ccccc1OC)c1nnc(-c2cccnc2)s1,-8,·,4%,·,-10%,·
C=CCOC(=O)N[C@@H](CCc1ccccc1)C(C(C)=O)C(C)=O,1,·,8%,·,0%,-7%

# Compound activity from PubChem BioAssay.
